Laboratory results taken from publication PMC7819943, “Rice protein-binding microarrays: a tool to detect cis-acting elements near promoter regions in rice”.
The full ranking holds about 35,000 sequences; the median of “fluorescence intensity (a.u.)” is about 10,000, and the highest 2% start at about 52,000. This excerpt belongs to a sample that is enriched for the highest values.

What follows are sequences tested against T1, OsWOX13 (Oryza sativa, UniProt Q5QMM3 1-267) (assay: protein-binding microarray (RPBM); PBS, 2% BSA, 51.3 ng/ul salmon testes DNA, 50 uM zinc acetate, 200 nM TF, 25 C, 1 h; high values mean tight binding). Conditions: protein: recombinant; tags: N-terminal polyhistidine and DsRed monomer fusion (pET32a); label: CyDye5-dUTP incorporated in the synthesized complementary strand; 3' TTTTT single-stranded linker to array surface; dsDNA, one strand shown.
T1 sequence: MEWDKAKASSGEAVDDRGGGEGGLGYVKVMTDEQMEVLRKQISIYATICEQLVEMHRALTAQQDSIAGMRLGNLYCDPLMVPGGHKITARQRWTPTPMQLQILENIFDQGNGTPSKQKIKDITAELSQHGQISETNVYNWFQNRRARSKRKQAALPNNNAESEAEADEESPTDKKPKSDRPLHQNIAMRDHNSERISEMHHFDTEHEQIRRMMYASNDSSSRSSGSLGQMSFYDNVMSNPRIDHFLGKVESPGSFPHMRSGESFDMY
Summary of the method: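 Transcription factors were each fused at the N-terminus to a polyhistidine tag plus DsRed and expressed in E. coli BL21-CodonPlus before Ni–NTA purification. Binding to a double-stranded custom Agilent array was carried out with 200 nM protein at 25 °C for 1 h in PBS, 2% BSA, salmon testes DNA and 50 µM zinc acetate. The binding signal is per-feature fluorescence intensity, in arbitrary units, on an Axon 4000B scanner.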

In order of rising binding signal:
1. ACAAAACCATTTGTGATTTTCTTTGAGTGCCCAGTTTTGTCGGAGTCACCTAGTGCAG  3210 fluorescence intensity (a.u.)
2. CCCGTACGTGTTACCTAATCATGATGGGATGCCATAATACCGGAGTCACCTAGTGCAG  3570 fluorescence intensity (a.u.)
3. AGCTTTTCAGACTGAAAATGTAATAGACAACCTTATCAGACGGAGTCACCTAGTGCAG  3810 fluorescence intensity (a.u.)
4. AAGAAAACCTAATTGTTACTACCATTTACCAAACCTACCACGGAGTCACCTAGTGCAG  3910 fluorescence intensity (a.u.)
5. TGCTAGTTAATATAATCTACTAATTAAAATAGTCGATTGACGGAGTCACCTAGTGCAG  6000 fluorescence intensity (a.u.)
6. CACTGCAAATTAGATCTATATATAGTGAAACATTGTGAGACGGAGTCACCTAGTGCAG  6780 fluorescence intensity (a.u.)
7. TAGTCAATTACTACTAGGTATGTGCTATTCATAACCATGACGGAGTCACCTAGTGCAG  7320 fluorescence intensity (a.u.)
8. ATCACATAAAATTCCAGGGTTAATTGGATCCATGCTACTGCGGAGTCACCTAGTGCAG  8150 fluorescence intensity (a.u.)
9. GTGCTAATATAATTTAAATAACTAGTTTGACGGACAAATCCGGAGTCACCTAGTGCAG  10800 fluorescence intensity (a.u.)
10. TATGAATGCATTATGATTACTATTTGCTAATCATAAGTGGCGGAGTCACCTAGTGCAG  11000 fluorescence intensity (a.u.)
11. GTTCGCGTGATTAATCAAAGCCTATTCCTTGTCACTATGACGGAGTCACCTAGTGCAG  12400 fluorescence intensity (a.u.)
12. TTAGATTATTGAGTCAGATTACTATAAGCTAGATTATTATCGGAGTCACCTAGTGCAG  12500 fluorescence intensity (a.u.)
13. ACATTAATGTGATTTCCCATTTCTACCCTATAGTTCAACACGGAGTCACCTAGTGCAG  12800 fluorescence intensity (a.u.)
14. GGTAAATTGCAATACTCCGGATGTTCAGAGACAATAAGAGCGGAGTCACCTAGTGCAG  13900 fluorescence intensity (a.u.)
15. ATTAACTATAAATGATTTGGAGTCAATAGTTGGCTATAATCGGAGTCACCTAGTGCAG  16100 fluorescence intensity (a.u.)
16. ACACATGATTTGCATGCCAACCTTATTTCTCCTTCACTTTCGGAGTCACCTAGTGCAG  16500 fluorescence intensity (a.u.)
17. TTGCCAATTATGATTGGAGATTTACAAGTAGACTTCAATACGGAGTCACCTAGTGCAG  18500 fluorescence intensity (a.u.)
18. GAGTAAATTGCACACGGATGCAATCAATTGACCTGTGCTGCGGAGTCACCTAGTGCAG  20000 fluorescence intensity (a.u.)
19. ATACTGCTGTAACATTTGATTGGATTGAAAGGATATCGCTCGGAGTCACCTAGTGCAG  20500 fluorescence intensity (a.u.)
20. ATTACATTGACTAATAGATGATTTAGAGCTAATAGTGGGCCGGAGTCACCTAGTGCAG  25200 fluorescence intensity (a.u.)
21. GAAATAAATTTTGGATTGGCTATGTTAATATGATATGACCCGGAGTCACCTAGTGCAG  25900 fluorescence intensity (a.u.)
22. TATCGATCGATTGATTGCTATAGCTAGGTCAAATCGATCGCGGAGTCACCTAGTGCAG  28100 fluorescence intensity (a.u.)
23. CAATCATTGATTGTTACTTTGTTAGTAATTGGTTAGTATACGGAGTCACCTAGTGCAG  30100 fluorescence intensity (a.u.)
24. CTGAAATTGAAGTTAAATGCTACTAGTAATAATTGTACTACGGAGTCACCTAGTGCAG  30100 fluorescence intensity (a.u.)
25. AGTAGTTAATTGGATTGGGCCGGGCCCACCGGCCCACGGCCGGAGTCACCTAGTGCAG  30300 fluorescence intensity (a.u.)
26. CGCCGTAACAATCAGAACCAATCATGCTCTATGTGTAGTTCGGAGTCACCTAGTGCAG  30300 fluorescence intensity (a.u.)
27. ACGTTGATTAGTTAGTACTAACCTACTCCTACGTGTTAACCGGAGTCACCTAGTGCAG  30400 fluorescence intensity (a.u.)
28. TTGTAATTAGTAGGGTGATTACTATTTGGTAATCATAAGTCGGAGTCACCTAGTGCAG  33000 fluorescence intensity (a.u.)
29. GTAATTAATTACTTGATTAACAATTAAATAATAATAGTTACGGAGTCACCTAGTGCAG  33200 fluorescence intensity (a.u.)
30. AAAGTAGTTAATTACTGCTAATTACATGGATTAGTTGGGTCGGAGTCACCTAGTGCAG  33500 fluorescence intensity (a.u.)
31. TATTAAATTGACTATAGATGATTTGGAGCTAGTAATTGGCCGGAGTCACCTAGTGCAG  36800 fluorescence intensity (a.u.)
32. AAATTACTAATTTACCTATAATTAGTTGGACTCTAGCTCTCGGAGTCACCTAGTGCAG  37600 fluorescence intensity (a.u.)
33. TTATATTGATTTTCGTATGATTTTGGACACATAAGTACCTCGGAGTCACCTAGTGCAG  38200 fluorescence intensity (a.u.)
34. TTTAATTTTGAATTTTAATTAATTGGAGTTTACACGGACTCGGAGTCACCTAGTGCAG  39800 fluorescence intensity (a.u.)
35. ACAAATTAGCTATTATATTGGCTATAGATGATTTGGAGTACGGAGTCACCTAGTGCAG  42300 fluorescence intensity (a.u.)
36. AAAATTGACTATAAATGATTTGGAGCCGGTAGTTGGCTATCGGAGTCACCTAGTGCAG  51700 fluorescence intensity (a.u.)
37. GGATTTGATTGGATAAGCCGCTCGTAAGGACACCGTGCCTCGGAGTCACCTAGTGCAG  52300 fluorescence intensity (a.u.)
38. CGCGTTGATTAATTAGTCAGTTCGTTAACAACCTCGACTACGGAGTCACCTAGTGCAG  53000 fluorescence intensity (a.u.)
39. TACTAAATTGACTATGGACGATTTAGAGCTCGTAGTTGGCCGGAGTCACCTAGTGCAG  53600 fluorescence intensity (a.u.)
40. TTGATTAATTTGACGTCGATGCTACTAATAGTTAACCTTCCGGAGTCACCTAGTGCAG  54200 fluorescence intensity (a.u.)
41. TTGACTATAATTGATTTGGATAGTTGGCTATAATAAACCTCGGAGTCACCTAGTGCAG  54500 fluorescence intensity (a.u.)
42. GATTAATTGAAAGTTTACATGGACGACGTTGACTCGGGGCCGGAGTCACCTAGTGCAG  54700 fluorescence intensity (a.u.)
43. TACAAATTGATTGGCTATAGGTCAAATAGTGGATCCTAGACGGAGTCACCTAGTGCAG  56000 fluorescence intensity (a.u.)
44. CATAATTGGTAAATTTGCGGGTTCAATTCCTGCTGGATGCCGGAGTCACCTAGTGCAG  59500 fluorescence intensity (a.u.)
45. AGTAATTGATTGGCCGGATGCTACCGGTAGTTACTGACTACGGAGTCACCTAGTGCAG  60500 fluorescence intensity (a.u.)
46. GCTATAAAATTGACTATAATTGATTTGGAGCCGGTAGTTGCGGAGTCACCTAGTGCAG  63600 fluorescence intensity (a.u.)
47. CGTAATTAGTAGGTTGATTACTATTTGCTAATCATAAGTGCGGAGTCACCTAGTGCAG  65200 fluorescence intensity (a.u.)
48. TAGTAATTGATTGCTGCCAAGATTACATTACTGCCCAATACGGAGTCACCTAGTGCAG  65500 fluorescence intensity (a.u.)
